# Data from PubChem BioAssay (EPA / NIEHS).
# Activity calls are given as the source filed them. How the source made its calls: active means hit-call score of the fitted dose curve at least 0.9, where 1 is the maximum; inactive means score below 0.9.
# Key:
# Conditions in all cases: mRNA level, 48 h; actives raise or lower the signal
# [1] = read-out: Lipoprotein lipase (LPL), LPL (gene 4023); assay: LTEA_HepaRG_LPL: Life Technologies and Expression Analysis (LTEA) Assay for Lipoprotein lipase (LPL) using HepaRG (AID 2283515)
# Outline: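 Differentiated human HepaRG cells in serum-free induction medium were exposed in duplicate for 48 h to eight half-log concentrations (top 100 uM) in 0.5% DMSO. LPL mRNA was quantified by TaqMan qRT-PCR, normalized to ACTB, GAPDH and POLR2A.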
# [2] = read-out: MicroRNA 122 (MIR122), gene 406906; assay: LTEA_HepaRG_MIR122: Life Technologies and Expression Analysis (LTEA) Assay for MicroRNA 122 (MIR122) using HepaRG (AID 2283516); further: the transcript read is the microRNA miR-122
# Outline: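 HepaRG, 48 h exposure, 8-pt half-log from 100 uM, 0.5% DMSO; TaqMan qRT-PCR; bidirectional fit vs DMSO.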
# [3] = read-out: matrix metalloproteinase-10 (MMP10), MMP10 (gene 4319); assay: LTEA_HepaRG_MMP10: Life Technologies and Expression Analysis (LTEA) Assay for matrix metalloproteinase-10 (MMP10) using HepaRG (AID 2283517)
# Outline: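 HepaRG, collagen I, ~100,000 cells/well; serum-free induction medium; 48 h exposure, duplicate, 8-pt half-log to 100 uM, 0.5% DMSO. Readout: TaqMan qRT-PCR, normalized to ACTB/GAPDH/POLR2A; bidirectional fit vs DMSO.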
# [4] = read-out: MYC, MYC (gene 4609); assay: LTEA_HepaRG_MYC: Life Technologies and Expression Analysis (LTEA) Assay for MYC using HepaRG (AID 2283518)
# Outline: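 Expression changes were scored by TaqMan qRT-PCR with ACTB, GAPDH and POLR2A normalization. Cultures in serum-free induction medium received duplicate 8-point concentration series, highest 100 uM, for 48 h; DMSO (0.5%) served as baseline.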
# [5] = read-out: matrix metalloproteinase-3 (MMP3), MMP3 (gene 4314); assay: LTEA_HepaRG_MMP3: Life Technologies and Expression Analysis (LTEA) Assay for matrix metalloproteinase-3 (MMP3) using HepaRG (AID 2283519)
# Outline: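 Differentiated human HepaRG cells, plated 48 h on collagen I, were exposed in duplicate for 48 h in serum-free induction medium to eight half-log concentrations up to 100 uM in 0.5% DMSO. MMP3 mRNA was quantified by TaqMan qRT-PCR, normalised to ACTB, GAPDH and POLR2A.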
# [6] = read-out: Paternally Expressed 10 (PEG10), PEG10 (gene 23089); assay: LTEA_HepaRG_PEG10: Life Technologies and Expression Analysis (LTEA) Assay for Paternally Expressed 10 (PEG10) using HepaRG (AID 2283520);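 on AC50: PEG10 transcript by qRT-PCR normalised to ACTB GAPDH and POLR2A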
# Outline: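 Chemicals tested on HepaRG cells for 48 h, highest concentration 100 uM. PEG10 expression assessed by qRT-PCR relative to DMSO control.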
# [7] = read-out: Nuclear factor NF-kappa-B p105 subunit (Homo sapiens) (UniProt P19838); assay: LTEA_HepaRG_NFKB1: Life Technologies and Expression Analysis (LTEA) Assay for Nuclear Factor Kappa B Subunit 1 (NFKB1) using HepaRG (AID 2283521)
# Outline: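 NFKB1 transcript was measured by TaqMan qRT-PCR on Fluidigm arrays, normalised to three housekeeping genes and fitted in both directions against 0.5% DMSO. HepaRG cells were dosed in duplicate for 48 h in serum-free induction medium, eight half-log steps from 100 uM.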
# [8] = read-out: Protein phosphatase 2A (PPP2R4), PTPA (gene 5524); assay: LTEA_HepaRG_PPP2R4: Life Technologies and Expression Analysis (LTEA) Assay for Protein phosphatase 2A (PPP2R4) using HepaRG (AID 2283522)
# Outline: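 Gene-expression endpoint in HepaRG hepatic cells: 48 h treatment across eight half-log concentrations up to 100 uM in 0.5% DMSO. PPP2R4 mRNA by qRT-PCR, normalized to three endogenous control genes.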
# [9] = read-out: Phosphatase and tensin (PTEN), PTEN (gene 5728); assay: LTEA_HepaRG_PTEN: Life Technologies and Expression Analysis (LTEA) Assay for Phosphatase and tensin (PTEN) using HepaRG (AID 2283523)
# Outline: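 Differentiated human HepaRG cells, plated 48 h then switched to serum-free induction medium, were exposed in duplicate for 48 h to eight half-log concentrations up to 100 uM in 0.5% DMSO. PTEN mRNA measured by TaqMan qRT-PCR, normalized to ACTB/GAPDH/POLR2A, bidirectional fit versus DMSO.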
# [10] = read-out: solute carrier (SLC22A1), SLC22A1 (gene 6580); assay: LTEA_HepaRG_SLC22A1: Life Technologies and Expression Analysis (LTEA) Assay for solute carrier (SLC22A1) using HepaRG (AID 2283524)
# Outline: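 Human HepaRG cells were plated 48 h, switched to serum-free induction medium, then exposed in duplicate for 48 h to 8-point half-log series from 100 uM in 0.5% DMSO. SLC22A1 mRNA measured by qRT-PCR, normalized to ACTB/GAPDH/POLR2A, fitted bidirectionally versus DMSO.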
# [11] = read-out: NAD(P)H dehydrogenase [quinone] 1 (NQO1), NQO1 (gene 1728); assay: LTEA_HepaRG_NQO1: Life Technologies and Expression Analysis (LTEA) Assay for NAD(P)H dehydrogenase [quinone] 1 (NQO1) using HepaRG (AID 2283526)
# Outline: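 Human HepaRG hepatic cells received chemicals for 48 h in serum-free induction medium with 0.5% DMSO, up to 100 uM. Expression was assessed by TaqMan qRT-PCR against housekeeping controls and fitted bidirectionally against DMSO.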
# [12] = read-out: Nuclear factor erythroid 2-related factor 2 (Homo sapiens) (UniProt Q16236); assay: LTEA_HepaRG_NFE2L2: Life Technologies and Expression Analysis (LTEA) Assay for Nuclear factor erythroid 2-related factor 2 (NFE2L2) Transcription Factor using HepaRG (AID 2283527)
# Outline: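 Differentiated human HepaRG cells in serum-free induction medium were exposed for 48 h to eight concentrations (top 100 uM, half-log dilutions, 0.5% DMSO), in duplicate. NFE2L2 mRNA was quantified by TaqMan qRT-PCR, normalized to ACTB, GAPDH and POLR2A, with bidirectional fitting versus DMSO.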
# [13] = read-out: succinate dehydrogenase complex iron sulfur subunit B (SDHB), SDHB (gene 6390); assay: LTEA_HepaRG_SDHB: Life Technologies and Expression Analysis (LTEA) Assay for succinate dehydrogenase complex iron sulfur subunit B (SDHB) using HepaRG (AID 2283528)
# Outline: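 SDHB transcript level read by TaqMan qRT-PCR, housekeeping-normalised (ACTB, GAPDH, POLR2A), after 48 h chemical treatment of plated HepaRG cells; eight concentrations top 100 uM, half-log steps, 0.5% DMSO, duplicates; fitted both directions against DMSO.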
# [14] = read-out: Signal transducer and activator of transcription 3 (Homo sapiens) (UniProt P40763); assay: LTEA_HepaRG_STAT3: Life Technologies and Expression Analysis (LTEA) Assay for Signal transducer and activator of transcription (STAT3) using HepaRG (AID 2283529)
# Outline: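 Differentiated human HepaRG cells in serum-free induction medium were exposed in duplicate for 48 h to eight half-log concentrations up to 100 uM in 0.5% DMSO. STAT3 mRNA was quantified by TaqMan qRT-PCR, normalized to ACTB, GAPDH and POLR2A, and fitted bidirectionally against DMSO.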
# [15] = read-out: solute carrier (SLCO1B1), SLCO1B1 (gene 10599); assay: LTEA_HepaRG_SLCO1B1: Life Technologies and Expression Analysis (LTEA) Assay for solute carrier (SLCO1B1) using HepaRG (AID 2283530)
# Outline: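 Human HepaRG cultures treated for 48 h with an eight-concentration half-log series topping at 100 uM; SLCO1B1 measured by qRT-PCR and fitted bidirectionally relative to DMSO.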
# [16] = read-out: sulfotransferase 2A1 (SULT2A1), SULT2A1 (gene 6822); assay: LTEA_HepaRG_SULT2A1: Life Technologies and Expression Analysis (LTEA) Assay for sulfotransferase 2A1 (SULT2A1) using HepaRG (AID 2283531)
# Outline: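 Gene-expression endpoint in a human liver cell line: SULT2A1 mRNA change after 48 h chemical treatment, curves fitted in both directions relative to 0.5% DMSO vehicle. Concentrations spanned eight half-log steps from 100 uM.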
# [17] = read-out: Transforming Growth Factor (TGFB1), TGFB1 (gene 7040); assay: LTEA_HepaRG_TGFB1: Life Technologies and Expression Analysis (LTEA) Assay for Transforming Growth Factor (TGFB1) Transporter using HepaRG (AID 2283533)
# Outline: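 Eight-point concentration-response (max 100 uM, half-log) in HepaRG under serum-free induction conditions, 48 h. TGFB1 mRNA by qRT-PCR, housekeeping-normalized.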
# [18] = read-out: Pyruvate Dehydrogenase Kinase 4 (PDK4), PDK4 (gene 5166); assay: LTEA_HepaRG_PDK4: Life Technologies and Expression Analysis (LTEA) Assay for Pyruvate Dehydrogenase Kinase 4 (PDK4) using HepaRG (AID 2283525)
# Outline: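 Differentiated human HepaRG cells, pre-cultured 48 h, were exposed in duplicate for 48 h in serum-free induction medium to eight half-log concentrations up to 100 uM in 0.5% DMSO. PDK4 mRNA was quantified by qRT-PCR, normalized to ACTB, GAPDH and POLR2A, bidirectional fitting versus DMSO.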
# [19] = read-out: Transforming Growth Factor (TGFA), TGFA (gene 7039); assay: LTEA_HepaRG_TGFA: Life Technologies and Expression Analysis (LTEA) Assay for Transforming Growth Factor (TGFA) using HepaRG (AID 2283532)
# Outline: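 Differentiated human HepaRG cells, plated 48 h then switched to serum-free induction medium, were exposed in duplicate for 48 h to 8-point half-log series from 100 uM in 0.5% DMSO. TGFA mRNA measured by qRT-PCR, normalized to ACTB/GAPDH/POLR2A, bidirectional fit versus DMSO.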
# Chain of Signal transducer and activator of transcription 3 (Homo sapiens) (P40763 whole entry, looked up): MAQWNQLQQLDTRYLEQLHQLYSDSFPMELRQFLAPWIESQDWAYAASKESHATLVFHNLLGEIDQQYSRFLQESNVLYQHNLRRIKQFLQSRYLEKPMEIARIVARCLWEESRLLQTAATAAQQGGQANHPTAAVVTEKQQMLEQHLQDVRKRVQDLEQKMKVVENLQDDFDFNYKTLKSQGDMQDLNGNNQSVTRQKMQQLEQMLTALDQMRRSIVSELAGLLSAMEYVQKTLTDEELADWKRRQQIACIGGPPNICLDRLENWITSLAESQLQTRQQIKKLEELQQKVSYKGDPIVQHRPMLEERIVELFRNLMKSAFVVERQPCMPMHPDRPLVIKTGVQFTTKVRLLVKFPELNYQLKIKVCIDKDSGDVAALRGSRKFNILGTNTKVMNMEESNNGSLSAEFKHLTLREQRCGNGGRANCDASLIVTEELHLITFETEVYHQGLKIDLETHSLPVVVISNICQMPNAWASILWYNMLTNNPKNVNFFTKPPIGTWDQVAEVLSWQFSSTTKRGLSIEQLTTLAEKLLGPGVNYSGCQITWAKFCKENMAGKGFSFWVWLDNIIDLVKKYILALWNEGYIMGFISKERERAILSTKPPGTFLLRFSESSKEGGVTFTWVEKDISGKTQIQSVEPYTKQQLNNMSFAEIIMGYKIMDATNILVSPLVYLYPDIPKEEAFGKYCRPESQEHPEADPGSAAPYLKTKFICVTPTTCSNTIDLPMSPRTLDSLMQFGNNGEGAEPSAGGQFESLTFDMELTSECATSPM
# Chain of Nuclear factor erythroid 2-related factor 2 (Homo sapiens) (Q16236 whole entry, looked up): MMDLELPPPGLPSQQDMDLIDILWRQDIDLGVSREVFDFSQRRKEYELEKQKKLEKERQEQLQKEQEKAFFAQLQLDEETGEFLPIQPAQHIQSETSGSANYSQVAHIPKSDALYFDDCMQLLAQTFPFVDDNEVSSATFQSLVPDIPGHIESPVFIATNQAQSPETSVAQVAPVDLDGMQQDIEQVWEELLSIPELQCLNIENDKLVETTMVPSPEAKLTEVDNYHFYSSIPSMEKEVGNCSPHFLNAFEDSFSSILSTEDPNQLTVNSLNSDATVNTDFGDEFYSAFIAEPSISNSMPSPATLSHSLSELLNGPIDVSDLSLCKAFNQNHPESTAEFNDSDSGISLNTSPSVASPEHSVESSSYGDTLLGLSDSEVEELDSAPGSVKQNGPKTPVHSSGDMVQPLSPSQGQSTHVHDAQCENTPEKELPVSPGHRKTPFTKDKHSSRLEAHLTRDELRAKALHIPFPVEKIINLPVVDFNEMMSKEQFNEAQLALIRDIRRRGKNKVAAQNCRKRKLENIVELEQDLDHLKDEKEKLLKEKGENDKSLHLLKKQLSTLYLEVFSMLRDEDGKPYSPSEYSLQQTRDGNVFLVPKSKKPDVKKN
# Chain of Nuclear factor NF-kappa-B p105 subunit (Homo sapiens) (P19838 whole entry, looked up): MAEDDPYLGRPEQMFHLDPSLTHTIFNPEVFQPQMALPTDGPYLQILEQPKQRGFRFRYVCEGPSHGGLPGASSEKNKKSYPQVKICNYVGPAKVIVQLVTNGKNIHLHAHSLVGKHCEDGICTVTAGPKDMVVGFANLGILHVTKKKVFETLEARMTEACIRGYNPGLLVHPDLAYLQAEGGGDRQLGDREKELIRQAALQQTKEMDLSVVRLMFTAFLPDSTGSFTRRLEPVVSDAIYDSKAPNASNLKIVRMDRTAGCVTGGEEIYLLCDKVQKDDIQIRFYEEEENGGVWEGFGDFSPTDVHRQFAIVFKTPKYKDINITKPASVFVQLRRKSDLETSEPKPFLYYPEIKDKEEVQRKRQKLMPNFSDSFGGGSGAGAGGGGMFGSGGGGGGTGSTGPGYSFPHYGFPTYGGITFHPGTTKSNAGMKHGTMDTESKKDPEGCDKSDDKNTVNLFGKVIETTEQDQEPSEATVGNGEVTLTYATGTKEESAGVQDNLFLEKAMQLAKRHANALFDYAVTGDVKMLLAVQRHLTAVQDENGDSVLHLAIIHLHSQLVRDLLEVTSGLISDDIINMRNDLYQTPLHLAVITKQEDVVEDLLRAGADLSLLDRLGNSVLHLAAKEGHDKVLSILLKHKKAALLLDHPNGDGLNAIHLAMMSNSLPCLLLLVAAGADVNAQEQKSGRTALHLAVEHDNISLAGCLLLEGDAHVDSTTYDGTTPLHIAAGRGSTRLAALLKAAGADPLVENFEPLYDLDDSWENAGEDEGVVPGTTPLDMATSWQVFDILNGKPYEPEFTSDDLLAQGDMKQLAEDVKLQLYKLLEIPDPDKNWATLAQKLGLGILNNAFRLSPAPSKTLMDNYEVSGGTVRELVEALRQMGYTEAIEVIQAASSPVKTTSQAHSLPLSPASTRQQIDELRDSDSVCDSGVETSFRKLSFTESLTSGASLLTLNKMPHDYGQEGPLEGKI
smiles,measurement,setting,value
COP(=O)(OC)C(O)C(Cl)(Cl)Cl (configuration not stated),outcome,[1],inactive
same,outcome,[2],inactive
same,outcome,[3],inactive
same,outcome,[4],inactive
same,outcome,[5],inactive
same,outcome,[6],inactive
same,outcome,[7],inactive
same,outcome,[8],inactive
same,outcome,[9],inactive
same,outcome,[10],inactive
same,outcome,[11],inactive
same,outcome,[12],inactive
same,outcome,[13],inactive
same,outcome,[14],inactive
same,outcome,[15],inactive
same,outcome,[16],inactive
same,outcome,[17],inactive
CC[C@H](C)[C@H]1O[C@]2(C=C[C@@H]1C)C[C@@H]1C[C@@H](C/C=C(\C)[C@@H](O[C@H]3C[C@H](OC)[C@@H](O[C@H]4C[C@H](OC)[C@@H](NC)[C@H](C)O4)[C@H](C)O3)[C@@H](C)/C=C/C=C3\CO[C@@H]4[C@H](O)C(C)=C[C@@H](C(=O)O1)[C@]34O)O2,AC50,[1],12.1 µM (active)
same,AC50,[2],55.6 µM (active)
same,AC50,[3],29.4 µM (active)
same,AC50,[4],32 µM (active)
same,AC50,[5],92.9 µM (active)
same,AC50,[6],13.3 µM (active)
same,AC50,[8],33.3 µM (active)
same,AC50,[9],23.5 µM (active)
same,AC50,[10],23.8 µM (active)
same,AC50,[18],91.9 µM (active)
same,AC50,[11],31.7 µM (active)
same,outcome,[12],inactive
same,outcome,[13],inactive
same,AC50,[14],11.9 µM (active)
same,AC50,[15],19.9 µM (active)
same,AC50,[16],26.3 µM (active)
same,outcome,[19],inactive
same,outcome,[17],inactive
O=c1ccc(=O)[nH][nH]1,outcome,[1],inactive
same,outcome,[2],inactive
same,outcome,[3],inactive
same,outcome,[4],inactive
same,outcome,[5],inactive
same,outcome,[6],inactive
same,outcome,[7],inactive
same,outcome,[8],inactive
same,outcome,[9],inactive
same,outcome,[10],inactive
same,outcome,[11],inactive
same,outcome,[12],inactive
same,outcome,[13],inactive
same,outcome,[14],inactive
same,outcome,[15],inactive
same,outcome,[16],inactive
same,outcome,[17],inactive
